This note sets out measurements from ChEMBL document CHEMBL3988442, “University of Dundee, Small-Polar-MMV Screening Library” (2021).

The target in experiment [1] is T1, Aspartate--tRNA(Asp/Asn) ligase (Mycobacterium tuberculosis (strain ATCC 25618 / H37Rv)) (UniProt P9WFW3). Note: in the data most compounds retested in dose-response had high values.
T1 sequence (whole entry): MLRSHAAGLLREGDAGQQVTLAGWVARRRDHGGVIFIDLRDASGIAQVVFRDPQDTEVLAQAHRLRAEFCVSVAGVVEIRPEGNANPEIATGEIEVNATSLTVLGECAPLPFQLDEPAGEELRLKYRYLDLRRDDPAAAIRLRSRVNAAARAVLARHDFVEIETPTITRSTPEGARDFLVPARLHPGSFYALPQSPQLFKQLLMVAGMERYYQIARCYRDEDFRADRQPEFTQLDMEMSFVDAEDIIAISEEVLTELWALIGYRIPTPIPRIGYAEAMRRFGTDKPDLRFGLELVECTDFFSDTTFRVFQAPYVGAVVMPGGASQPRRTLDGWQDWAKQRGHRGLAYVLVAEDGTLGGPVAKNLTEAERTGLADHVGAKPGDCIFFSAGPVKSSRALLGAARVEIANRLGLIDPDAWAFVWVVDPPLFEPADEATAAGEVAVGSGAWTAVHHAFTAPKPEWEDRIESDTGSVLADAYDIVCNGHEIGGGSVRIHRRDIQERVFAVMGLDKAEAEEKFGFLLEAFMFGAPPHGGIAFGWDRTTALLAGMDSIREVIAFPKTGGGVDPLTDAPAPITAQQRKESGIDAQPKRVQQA
Put plainly: Assay for Asp RNA synthetase-1 from Mycobacterium tuberculosis. On the set-up: scale not given: direction of the effect not stated beside the values. Particulars: 30 µM. The class given is functional.

Experiment [2] concerns the target Shiga toxin 2 (Escherichia coli O157:H7) (UniProt P09385+P09386). Description: E. coli 0.157:H7 Shiga Toxin SOP - stx2 screening assay. The experiment is classed as functional. On the set-up: scale not given: direction of the effect not stated beside the values. Particulars: 30 µM.

As to `CN1CCN(CCO)C(=O)C12CCN(Cc1ccsc1)CC2`, the Percent Effect in experiment [1] is -3.89%; in experiment [2], -1.74%.
The corresponding values for `CNC(=O)[C@@H]1C[C@H]2CN(Cc3ccco3)C[C@H]2N1C` are 1.3% and -1.93%.
For `CC(C)(C)c1n[nH]cc1CN1CCc2nc3ccsc3c(=O)n2CC1`, the Percent Effect in experiment [1] was -0.849%; in experiment [2], 12.6%.
Regarding `Cn1cc(CN2C[C@@H]3COC[C@]3(CNC(=O)c3ccsc3)C2)cn1`, the Percent Effect in experiment [1] is 0.656%; in experiment [2] it was -3.31%.
Consider `Cc1cccn2c(=O)cc(CN3CCCCC3Cn3cncn3)nc12` (centres undefined), for which the Percent Effect was -0.0141% in experiment [1] and -18.4% in experiment [2].
Turning to `CS(=O)(=O)N1CCC(C(=O)NC(Cc2ccsc2)c2nccs2)CC1` (centres undefined), the Percent Effect in experiment [1] is -5.91%; in experiment [2], 16.3%.
The corresponding values for `Cn1cccc1C(=O)N1CCC2(CC1)CN(c1cncnc1)C(=O)CO2` are -4.72% and -1.71%.
As for `COCCNc1ccc(CNC(=O)Nc2cn[nH]c2)cc1`, the Percent Effect is -0.4% in experiment [1] and -2.17% in experiment [2].
For `COc1ccccc1S(=O)(=O)N1CCC(Oc2cccnn2)CC1` the same measures were -2.24% and -12.5%.
On to `Cc1nn(C)c(N2CCOCC2)c1CNC1CCOc2ccccc21` (centres undefined), for which the Percent Effect was -2.83% in experiment [1] and 9.33% in experiment [2].
Consider `CN(C)c1nc2c(c(N3CCC(O)CC3)n1)CN(CC1CCNC1)CC2` (centres undefined), for which the values for the Percent Effect in experiment [1] and in experiment [2] were 3.47% and -11.1%, respectively.
For `Cc1cc(C2CCCN(C(=O)c3c(C)nn4cccnc34)C2)n[nH]1` (centres undefined), the Percent Effect in experiment [1] was -6.19%; in experiment [2] it was 7.06%.
The corresponding values for `Cc1ccccc1CSCCn1nc2ccccn2c1=O` are -1.33% and 26.4%.
Regarding `COCCC(=O)Nc1ccnc(Oc2ccccc2)c1`, the Percent Effect is 13.9% in experiment [1] and -27.8% in experiment [2].
Consider `Cc1nc(C)n(CC2CCCN2Cc2cn(-c3ccccc3)nn2)n1` (centres undefined), for which the Percent Effect was -2.81% in experiment [1] and -8.85% in experiment [2].
For `O=C(c1cccc(F)c1)N1CCN2C[C@H](OCc3cccnc3)C[C@H]2C1` the same measures were -1.22% and -4.11%.
The corresponding values for `Cc1nc(C2CCCN(C(=O)Cn3ccccc3=O)C2)no1` (centres undefined) are -1.54% and 25.3%.
For the molecule `Cc1nc(CN2CCCC(N(C)Cc3cscn3)C2)no1` (centres undefined), the Percent Effect in experiment [1] is 4.73%; in experiment [2], -14.1%.
In the case of `COc1cccc(C(=O)N2CCCCC2CNC(N)=O)c1` (centres undefined), the Percent Effect in experiment [1] turned out to be 3.2%; in experiment [2], 26.9%.
In the case of `CCc1nc(C2CCCN2C(=O)c2ncoc2CC)no1` (centres undefined), the results for the Percent Effect in experiment [1] and in experiment [2] were -3.37% and 4.73%, respectively.
In the case of `O=C(C1=CCCC1)N1CCO[C@H]2[C@@H](Oc3ccccn3)CC[C@@H]21`, the Percent Effect is 0.28% in experiment [1] and -1.55% in experiment [2].
For `CNC(=O)c1ccc(C2CN(C(=O)c3cncs3)CCO2)nc1` (centres undefined) the same measures were 3.26% and -3.71%.
For `CC1CCCN(CCNC(=O)c2ccn(-c3ccccc3)n2)C1` (centres undefined), the Percent Effect is 5.86% in experiment [1] and -20.3% in experiment [2].
For the molecule `COc1cccc(S(=O)(=O)NC(=O)COc2c(C)cccc2C)c1`, the results for the Percent Effect in experiment [1] and in experiment [2] were -3% and 6.76%, respectively.
The corresponding values for `N#Cc1ccccc1N1CCCN(C(=O)CCc2nccs2)CC1` are -8.37% and 9.06%.
For the molecule `Clc1ccc2cccnc2c1CN1CCCC(Cn2cncn2)C1` (centres undefined), the Percent Effect was -1.86% in experiment [1] and -6.27% in experiment [2].
For `Cn1cc(CN2CC[C@H]3C[C@H](c4nc(C5CC5)cs4)O[C@@H]3C2)cn1` the same measures were -0.624% and -28.1%.
The corresponding values for `O=C(c1cn(-c2cc(N3CCSCC3)ncn2)cn1)N1CCSCC1` are -8.02% and 1.44%.
The corresponding values for `Cc1ncsc1C(=O)NCCSCc1cccs1` are 2.21% and -24.7%.
Regarding `CC(NC(=O)NCCCOC1CCCCC1)c1nncn1C` (centres undefined), the results for the Percent Effect in experiment [1] and in experiment [2] were -3.32% and -6.91%, respectively.
For `Nc1ncc2c(n1)CN(C1CCCC1)C2=O` the same measures were 6.87% and -55.7%.
For `CC(C)n1ccnc1CN1CCCN(C(=O)CC2C=CCC2)CC1` (centres undefined) the same measures were 1.91% and -0.917%.
As for `O=C(CNC(=O)N1CCc2c([nH]c3ccc(Cl)cc23)C1)N1CCOCC1`, the Percent Effect was 3.4% in experiment [1] and -37.6% in experiment [2].
For `CC(C)NC(=O)Nc1ccc(CS(=O)(=O)C(C)(C)C)cc1` the same measures were 0.689% and 0.4%.
The corresponding values for `COCCNC(=O)[C@H]1C[C@@H]2CCN(c3nncs3)C[C@H]2O1` are 1.82% and -18.8%.
For `CCCn1c(C)c(CC(=O)N(C)CCOC)c2c1CC(C)(C)CC2=O` the same measures were 1.4% and -6.17%.
Consider `O=C(c1cccnc1-n1cncn1)N1CCN(CC2CC2)CC1`, for which the Percent Effect was 0.524% in experiment [1] and -1.68% in experiment [2].
On to `CC(C)Oc1ncccc1CNC(=O)N1CCC(C(N)=O)C1` (centres undefined), for which the Percent Effect in experiment [1] was -4.37%; in experiment [2] it was 30.9%.
The corresponding values for `Cc1noc(C)c1C(=O)NCc1ccnc(OCC(F)(F)F)c1` are -0.189% and 10.8%.
The corresponding values for `CS(=O)(=O)NCCCNC(=O)c1cccnc1O` are 5.28% and -16.3%.
Take `CCNC(c1cccnc1)c1ccc(F)c(F)c1` (centres undefined): the Percent Effect in experiment [1] is -4.58%; in experiment [2], 10.8%.
Consider `Cn1cc(N2CCC(NC(=O)c3c(F)cccc3F)C2=O)cn1` (centres undefined), for which the Percent Effect was 0.409% in experiment [1] and -11.8% in experiment [2].
The corresponding values for `CN(C)Cc1nn(C)c2c1CCN(S(=O)(=O)c1cccs1)C2` are 3.37% and -17.1%.
The corresponding values for `CSc1nccn1-c1cccc(C(=O)NCCCN2CCOCC2)c1` are -1.07% and 27.6%.
`CCc1nc(CN(CC(N)=O)C(C)C)cs1`: the Percent Effect in experiment [1] was 0.799%; in experiment [2] it was -3.84%.
For `COCCC(=O)N1CCN(C)c2ncccc2C1` the same measures were 4.52% and -19.6%.
In the case of `CN(C)S(=O)(=O)N1CCC2(CCCN(Cc3ccc(F)cc3)C2=O)C1` (centres undefined), the values for the Percent Effect in experiment [1] and in experiment [2] were -2.05% and -20.5%, respectively.
